Assay results reported in PubChem BioAssay (EPA / NIEHS).
Activity calls are given as the source filed them. How the source made its calls: active means hit-call score of the fitted dose curve at least 0.9, where 1 is the maximum; inactive means score below 0.9.

Columns and labels:
Conditions in all cases: mRNA level, 48 h; actives raise or lower the signal
[1] = read-out: Cytochrome P450 7A1 (Homo sapiens) (UniProt P22680); test: LTEA_HepaRG_CYP7A1: Life Technologies and Expression Analysis (LTEA) Assay for Cytochrome P450 7A1 (CYP7A1) using HepaRG (AID 2283496)
Summary of the method: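 Gene expression endpoint in human HepaRG liver cells treated for 48 h with test chemicals (up to 100 uM, 0.5% DMSO). Values come from bidirectional concentration-response fitting versus DMSO.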

[2] = read-out: Glutathione S-Transferase (GSTA2), GSTA2 (gene 2939); test: LTEA_HepaRG_GSTA2: Life Technologies and Expression Analysis (LTEA) Assay for Glutathione S-Transferase (GSTA2) using HepaRG (AID 2283497)
Summary of the method: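 Human HepaRG cells, plated 48 h, then exposed in serum-free induction medium for 48 h to eight half-log concentrations up to 100 uM in 0.5% DMSO, duplicate. GSTA2 mRNA by qRT-PCR, normalized to ACTB/GAPDH/POLR2A; bidirectional fit versus DMSO.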

[3] = read-out: Glutamate-cysteine ligase catalytic (GCLC), GCLC (gene 2729); test: LTEA_HepaRG_GCLC: Life Technologies and Expression Analysis (LTEA) Assay for Glutamate-cysteine ligase catalytic (GCLC) using HepaRG (AID 2283498)
Summary of the method: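 Differentiated human HepaRG cells, plated 48 h then switched to serum-free induction medium, were exposed in duplicate for 48 h to 8 half-log concentrations topping at 100 uM in 0.5% DMSO. GCLC mRNA was quantified by qRT-PCR against ACTB, GAPDH and POLR2A.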

[4] = read-out: growth arrest and DNA damage 45 (GADD45G), GADD45G (gene 10912); test: LTEA_HepaRG_GADD45G: Life Technologies and Expression Analysis (LTEA) Assay for growth arrest and DNA damage 45 (GADD45G) using HepaRG (AID 2283499)
Summary of the method: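 Concentration-response in HepaRG: 48 h dosing, 0.5% DMSO, highest level 100 uM. GADD45G expression by qRT-PCR, normalised to endogenous controls; bidirectional fit to DMSO.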

[5] = read-out: Glutathione S-transferase M3 (GSTM3), GSTM3 (gene 2947); test: LTEA_HepaRG_GSTM3: Life Technologies and Expression Analysis (LTEA) Assay for Glutathione S-transferase M3 (GSTM3) using HepaRG (AID 2283501)
Summary of the method: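 Expression of GSTM3 is determined by qRT-PCR in human liver HepaRG cells treated 48 h with an 8-point half-log range from 100 uM in 0.5% DMSO.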

[6] = read-out: Insulin Like Growth Factor 1 (IGF1), IGF1 (gene 3479); test: LTEA_HepaRG_IGF1: Life Technologies and Expression Analysis (LTEA) Assay for Insulin Like Growth Factor 1 (IGF1) using HepaRG (AID 2283506)
Summary of the method: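 Differentiated human HepaRG cells were dosed for 48 h in serum-free induction medium with 0.5% DMSO, eight half-log concentrations up to 100 uM, in duplicate. IGF1 mRNA was quantified by qRT-PCR normalized to ACTB, GAPDH, POLR2A; bidirectional fitting versus DMSO.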

[7] = read-out: Intercellular Adhesion Molecule 1 (ICAM1), ICAM1 (gene 3383); test: LTEA_HepaRG_ICAM1: Life Technologies and Expression Analysis (LTEA) Assay for Intercellular Adhesion Molecule 1 (ICAM1) using HepaRG (AID 2283507)
Summary of the method: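 Using the human liver line HepaRG, compounds are tested in duplicate over 48 h at concentrations up to 100 uM. Expression is determined by TaqMan qRT-PCR, normalized to endogenous controls, and analysed relative to 0.5% DMSO vehicle.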

[8] = read-out: Insulin-like growth factor-binding protein 1 (IGFBP1), IGFBP1 (gene 3484); test: LTEA_HepaRG_IGFBP1: Life Technologies and Expression Analysis (LTEA) Assay for Insulin-like growth factor-binding protein 1 (IGFBP1) using HepaRG (AID 2283508)
Summary of the method: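 HepaRG, 48 h, 8 conc. (max 100 uM, half-log), duplicates, 0.5% DMSO. Readout: TaqMan qRT-PCR, ACTB/GAPDH/POLR2A normalisation. Fit: bidirectional vs DMSO.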

[9] = read-out: Interleukin 6 Receptor (IL6R), IL6R (gene 3570); test: LTEA_HepaRG_IL6R: Life Technologies and Expression Analysis (LTEA) Assay for Interleukin 6 Receptor (IL6R) using HepaRG (AID 2283510);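 on AC50: TaqMan qRT-PCR signal normalized to ACTB GAPDH and POLR2A housekeeping genes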
Summary of the method: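 Differentiated human HepaRG cells, plated 48 h then switched to serum-free induction medium, were dosed in duplicate for 48 h at eight half-log concentrations up to 100 uM in 0.5% DMSO. IL6R mRNA quantified by qRT-PCR, normalized to ACTB/GAPDH/POLR2A; bidirectional fit versus DMSO.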

[10] = read-out: Hypoxia-inducible factor 1-alpha (Homo sapiens) (UniProt Q16665); test: LTEA_HepaRG_HIF1A: Life Technologies and Expression Analysis (LTEA) Assay for Hypoxia-inducible factor 1 (HIF1A) Trancription factor using HepaRG (AID 2283503);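 further: HIF1A transcript by TaqMan qRT-PCR normalized to ACTB GAPDH and POLR2A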
Summary of the method: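 HepaRG, 48 h exposure, 8-pt half-log series from 100 uM, 0.5% DMSO vehicle, duplicates. Readout: HIF1A transcript by qRT-PCR (Fluidigm array), housekeeping-normalised. Bidirectional curve fit vs DMSO baseline.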

Measured: AC50

Sequence of Hypoxia-inducible factor 1-alpha (Homo sapiens) (Q16665 whole entry, looked up): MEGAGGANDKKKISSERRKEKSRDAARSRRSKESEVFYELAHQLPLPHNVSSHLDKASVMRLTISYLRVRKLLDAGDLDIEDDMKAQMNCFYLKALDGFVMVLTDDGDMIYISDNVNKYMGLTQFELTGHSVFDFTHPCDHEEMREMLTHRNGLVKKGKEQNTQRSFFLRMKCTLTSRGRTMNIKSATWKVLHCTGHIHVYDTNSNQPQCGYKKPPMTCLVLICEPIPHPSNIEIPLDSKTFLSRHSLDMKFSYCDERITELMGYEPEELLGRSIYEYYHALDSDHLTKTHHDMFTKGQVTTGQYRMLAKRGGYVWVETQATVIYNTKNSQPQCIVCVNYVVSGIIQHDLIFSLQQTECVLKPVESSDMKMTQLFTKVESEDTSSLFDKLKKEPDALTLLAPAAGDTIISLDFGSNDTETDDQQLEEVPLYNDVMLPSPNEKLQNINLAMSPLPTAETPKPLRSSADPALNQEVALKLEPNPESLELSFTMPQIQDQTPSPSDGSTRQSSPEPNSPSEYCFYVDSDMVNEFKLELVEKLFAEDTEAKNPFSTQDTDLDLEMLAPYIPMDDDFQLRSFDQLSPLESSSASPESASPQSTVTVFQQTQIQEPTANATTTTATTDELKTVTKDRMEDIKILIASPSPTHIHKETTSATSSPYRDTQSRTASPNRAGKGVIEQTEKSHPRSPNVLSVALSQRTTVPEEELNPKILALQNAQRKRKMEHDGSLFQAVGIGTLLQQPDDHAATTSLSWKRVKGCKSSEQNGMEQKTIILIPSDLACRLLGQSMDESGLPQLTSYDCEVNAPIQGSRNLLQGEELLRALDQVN

CCC(C)c1ccccc1O (stereo not drawn)
inactive: [1] | [2] | [3] | [4] | [5] | [6] | [7] | [8] | [9]

Cc1[nH]nc2c1N=C(c1ccccc1Cl)c1cc([N+](=O)[O-])ccc1N2
active: [1] 27 µM | [2] 17.2 µM | [3] 2.83 µM | [4] 0.557 µM | [5] 50 µM | [6] 1.88 µM | [8] 79.6 µM
inactive: [10] | [7] | [9]

CCCCCCCCCCCCOS(=O)(=O)O
inactive: [3] | [4] | [5] | [10] | [7]
active: [8] 79.1 µM | [9] 93.1 µM

CCCCCCCCCCCCCCC
inactive: [1] | [2] | [3] | [4] | [5] | [10] | [6] | [7] | [8] | [9]

CC(=O)Nc1ccc(O)cc1
inactive: [1] | [2] | [3] | [4] | [5] | [6] | [7] | [8] | [9]

CN(C)CCOC(c1ccccc1)c1ccccc1
inactive: [2] | [3] | [4] | [5] | [6] | [7] | [8] | [9]

CCCCC(CC)C(=O)O (stereo not drawn)
inactive: [1] | [2] | [3] | [4] | [5] | [10] | [6] | [7] | [8] | [9]

N=C(N)c1ccc(OCCCCCOc2ccc(C(=N)N)cc2)cc1
active: [1] 6.66 µM | [2] 7.03 µM | [3] 27.9 µM | [4] 4.37 µM | [5] 5.05 µM | [10] 4.28 µM | [6] 11.1 µM | [7] 10.9 µM | [8] 3.52 µM | [9] 29.3 µM

OCC(CO)(CBr)CBr
inactive: [1] | [2] | [3] | [4] | [5] | [10] | [6] | [7] | [8] | [9]

O=C(c1ccccc1)c1ccccc1
inactive: [2] | [3] | [4] | [5] | [10] | [6] | [7] | [8] | [9]

CN(Cc1cnc2nc(N)nc(N)c2n1)c1ccc(C(=O)N[C@@H](CCC(=O)O)C(=O)O)cc1
inactive: [3] | [4] | [5] | [6] | [7] | [8] | [9]
active: [1] 0.233 µM | [2] 0.264 µM

CCCCc1oc2ccccc2c1C(=O)c1cc(I)c(OCCN(CC)CC)c(I)c1
inactive: [9]
active: [2] 59 µM | [3] 67.4 µM | [4] 55.1 µM | [5] 37.8 µM | [10] 64.5 µM | [6] 46.2 µM | [7] 59.5 µM | [8] 54 µM

CS(=O)(=O)c1ccc([C@@H](CC2CCCC2)C(=O)Nc2cnccn2)cc1Cl
active: [2] 73.7 µM | [6] 32.8 µM | [7] 73.7 µM | [8] 75.2 µM
inactive: [3] | [4] | [5] | [10] | [9]

O=C1NS(=O)(=O)c2ccccc21
inactive: [1] | [2] | [3] | [4] | [5] | [10] | [6] | [7] | [8] | [9]

O=C(CCCN1CCC(O)(c2ccc(Cl)cc2)CC1)c1ccc(F)cc1
active: [1] 82 µM | [2] 78 µM | [3] 77.1 µM | [4] 50 µM | [6] 78.5 µM | [7] 75 µM | [8] 71.1 µM | [9] 50 µM
inactive: [5]

CCCCC=O
inactive: [1] | [2] | [3] | [4] | [5] | [10] | [6] | [7] | [8] | [9]
